The list is not random: actives were taken first. Their share in the collection is about 3.1%.
Tau fibril FP = tau fibrillization inhibition (FP); P10636; K18 P301L tau heparin fibrillization, Alexa594 FP, 6 h; Potency, µM (series often up to 57.7 µM), for inactives: top-dose activity, negative = inhibition, most hits filed as inhibitors; 280,000 tested, 0.39% active; AID 1468; further: nearly all actives have a fitted effect of over 55% in size
Target sequence (P10636 561-689 P618L limits assumed): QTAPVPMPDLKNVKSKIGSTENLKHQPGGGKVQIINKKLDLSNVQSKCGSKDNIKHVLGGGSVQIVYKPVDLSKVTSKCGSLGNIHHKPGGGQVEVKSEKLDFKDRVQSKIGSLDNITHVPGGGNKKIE
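Human tau K18 […] P301L fragment, 15 uM unlabeled plus 0.24 uM Alexa 594-labeled tau (final), with compound and 20 uM heparin in 100 mM sodium acetate pH 7; 6 hr at 37 C, then Alexa 594 FP read.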
TR SRC2 fluor cs = Texas Red fluorescence interference in TRb-SRC2 counter-screen. TRb/SRC2 Texas Red total fluorescence interference. 280,000 tested, 0.29% active. Potency, µM (series often up to 106 µM), without a hit: at the top dose fluorescence change, negative = quenching; active means well fitted curve in either direction with a large enough effect; inconclusive means small, poorly fitted or top-dose-only effect
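Flags fluorescent or light-absorbing compounds by total fluorescence, S + 2P, at 555 nm excitation and 632 nm emission. Mixture: 20 nM Texas Red SRC2 peptide, 0.6 uM human TRb LBD, 1 uM T3, 5% DMSO; compound exposure 5 h at ambient temperature.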
TRb-SRC2 inh = disrupts binding of human TR beta to SRC2 | P10828 | TRbeta-SRC2 peptide binding, fluorescence polarization; receptor liganded with 1 µM T3 | Potency, µM (top dose mostly 106 µM), without a hit: top-dose activity change, negative = inhibition, usual class: inhibitors | 280,000 tested, 0.065% active | AID 1469;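 further: plate controls were bound peptide for no effect and peptide without receptor for full effect; nearly all actives have a fitted effect of over 50% in size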
Target sequence (P10828 whole entry, looked up): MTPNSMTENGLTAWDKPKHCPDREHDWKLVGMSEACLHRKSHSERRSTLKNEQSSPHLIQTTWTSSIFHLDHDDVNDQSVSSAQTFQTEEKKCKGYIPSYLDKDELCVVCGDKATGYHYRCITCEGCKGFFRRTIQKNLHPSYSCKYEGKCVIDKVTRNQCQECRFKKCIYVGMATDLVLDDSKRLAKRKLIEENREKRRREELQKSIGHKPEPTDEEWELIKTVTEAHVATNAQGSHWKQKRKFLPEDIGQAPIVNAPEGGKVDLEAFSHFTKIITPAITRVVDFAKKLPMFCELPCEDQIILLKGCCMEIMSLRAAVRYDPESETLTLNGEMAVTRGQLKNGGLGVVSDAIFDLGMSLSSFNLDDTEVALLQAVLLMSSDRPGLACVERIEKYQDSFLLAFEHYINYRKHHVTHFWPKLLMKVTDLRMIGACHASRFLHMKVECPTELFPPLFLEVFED
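TRb LBD 0.6 uM + Texas Red SRC2 peptide 20 nM, 1 uM T3, Tris buffer w/ 5% DMSO; compound pinned, 5 h RT; FP read ex 555/em 632; normalized to unbound and bound controls.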
Tau fluor counter = counter-screen for tau fibril formation inhibitors | tau K18 P301L Alexa594 fluorescence, heparin fibrillization | AID 1463 | Potency, µM (highest dose often 57.7 µM), inactives show top-dose activity change, negative = decrease | 280,000 tested, 0.93% active; further: nearly all actives have a fitted effect of over 55% in size
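Human K18 P301L tau (15 uM unlabeled plus 0.24 uM Alexa 594-labeled, final) in 100 mM sodium acetate pH 7 was mixed with compound and 20 uM heparin and incubated 6 hr at 37 C.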
Tau ThT inhib = tau fibrillization inhibition (ThT binding); P10636; recombinant tau K18 P301L, heparin-induced fibrillization, ThT fluorescence; Potency, µM (doses to about 57.4 µM), for inactives: at the top dose activity, negative = inhibition, usual class: inhibitors; 270,000 tested, 2.1% active; AID 1460; further: nearly all actives have a fitted effect of over 55% in size
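Fibril formation assay: tau K18 P301L at 15 uM with trace Alexa 594 label, heparin inducer 20 uM, pH 7 sodium acetate buffer, 37 C for 6 hr; endpoint ThT signal.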
* hit, by the source's call; u = inconclusive; x = not tested or not shown; ! = not confirmed by another sample; [ ] = dose if it differs, or a comment. Unless noted, the call rests on the fitted dose curve; in most records, active means well fitted curve in the direction sought with a large enough effect; inconclusive means small, poorly fitted or top-dose-only effect, or another doubt; inactive means no such curve, though single readings can be large; an effect the other way counts as inactive or inconclusive. Unless noted, on the % scale 0 is the no-effect control and ±100 the full control effect; potency means the concentration at half of the fitted maximal effect.

SMILES	Tau fibril FP	TR SRC2 fluor cs	TRb-SRC2 inh	Tau fluor counter	Tau ThT inhib
CS(C)(=O)=O	-6%	-2%	-7%	-4%	2%
O=c1ccsn1Cc1ccccc1	14µM*	-3%	1%	-17%	10µM*
COC(=O)c1cccc(NC(=O)C2CCN(S(=O)(=O)Cc3ccccc3)CC2)c1C	-1%	1%	-2%	2%	9%
Cc1ccc(N=Nc2c(N)nn3c(N)c(C#N)c(C)nc23)cc1	-10%	3%	6%	u	1.4µM*
CCOC(=O)C1=C(O)/C(=C\c2ccc(OC)c(OC)c2)N=C1C	u	-3%	-11%	0%	u
CCc1cc2c(SCC(=O)Nc3cc(C)on3)ncnc2s1	0%	-3%	0%	3%	1%
Cc1cccc(OCC(=O)Nc2nc3ccc([N+](=O)[O-])cc3s2)c1	-10%	0%	5%	u	2µM*
O=C(NCC1CC1)c1ccc(Nc2nc3ccc(Br)cc3[nH]2)cc1	u	-3%	-1%	13µM*[quencher]	u
O=C(c1ccc(CS(=O)(=O)c2c(Cl)cccc2Cl)o1)N1CCN(c2ccccc2)CC1	6%	6.3µM*[quencher]	-24%	-23%	-7%
CC(=O)Nc1ccc(NC(=O)/C=C/c2cccc(C(F)(F)F)c2)cc1	5%	3.2µM*[quencher]	u	2%	6%
O=C1OCC2OC(O)C(O)C(O)C2OC(=O)c2cc(O)c(O)c(O)c2-c2c(O)c(O)c3oc(=O)c4c(c(O)c(O)c5oc(=O)c2c3c54)-c2c1cc(O)c(O)c2O (configuration not stated)	u	-9%	0%	u	7.9µM*
CCCN(CCC)CC(O)Cn1cc(/C=C/C(=O)c2ccc(OCC)cc2)c2ccccc21 (configuration not stated)	0%	-4%	-3%	u	8.9µM*
O=C(CCNc1ccccc1)c1cccc([N+](=O)[O-])c1	-4%	-2%	-7%	-7%	-11%
Nc1cc(N2CCCCC2)c(Cl)cc1[N+](=O)[O-]	-2%	-2%	6%	u	13µM*
Oc1ccc(-c2csc(-c3c[nH]c4ccccc34)n2)c(O)c1	u	-6%	0%	10µM*[quencher]	6.3µM*
COc1ccc2[nH]c(C)c(CCNc3ccc(C(F)(F)F)cc3[N+](=O)[O-])c2c1	u	-1%	8%	11µM*[quencher]	u
COC(=O)CC1c2ccccc2C=C(/C=C/c2ccc3c(c2)OCO3)N1C(=O)OC (configuration not stated)	4%[11.6 µM]	-3%[11.2 µM]	-4%[11.2 µM]	-5%[11.6 µM]	-1%[11.5 µM]
CC1CCN(S(=O)(=O)c2ccc(C(=O)Nc3ccccc3-c3nc4ccccc4[nH]3)cc2)CC1	28µM*	-1%	-4%	u	18%
Oc1[nH]c2ccc(Br)cc2c1N=NC(=S)N1CCOCC1	0%	-7%	-5%	u	10µM*
CC(=O)Nc1cccc(C(=O)/C=C/c2ccco2)c1	u	-11%	10%	u	25µM*
O=C(c1ccc(Cl)c([N+](=O)[O-])c1)N(Cc1ccccc1)C1CCS(=O)(=O)C1 (configuration not stated)	4%	1%	2%	-4%	-1%
Cc1cccc(-n2[nH]c3c4c(ccc3c2=O)C(=O)c2ccccc2C4=O)c1	10%	-8%	-6%	u	u
O=C(Nc1nnc(S(=O)(=O)Nc2ccccc2)s1)c1ccccc1Cl	-2%	-1%	-3%	-20%	u
CCn1c(=NC(=O)c2ccc(S(=O)(=O)N3CCCC3)cc2)sc2cc(Br)ccc21	u	-12%	8%	-12%	10%
CCOC(=O)/C=C(C)\C=C\c1c[nH]c2ccccc12	15%	-3%	8%	14µM*[quencher]	u
SMILES	Tau fibril FP	TR SRC2 fluor cs	TRb-SRC2 inh	Tau fluor counter	Tau ThT inhib
CN(C)C1=NC(=O)/C(=C\c2ccccc2)S1	-4%	-1%	1%	0%	-2%
Cc1c(N=C2C=C(Br)C(=O)C(Br)=C2)c(=O)n(-c2ccccc2)n1C	25µM*	1%	1%	16µM*[quencher]	16µM*
O=C(CSc1nc2ccc(Cl)cc2[nH]1)Nc1ccc2c(c1)CCC2	13µM*	-2%	0%	u	u
Cc1ccc(NC2=C/C(=N/S(=O)(=O)c3cccs3)c3ccccc3C2=O)cc1	-1%	0%	-3%	8.9µM*[quencher]	u
O=[N+]([O-])c1ccc(Oc2cccc3cccnc23)c([N+](=O)[O-])c1	-7%	-4%	-6%	16µM*[quencher]	8.9µM*
COc1ccc(OC)c(Nc2nc(-c3sc(NC(=O)CC(C)C)nc3C)cs2)c1	-5%	-4%	7%	13µM*[quencher]	u
CCOCCCNc1nc2c(C)cccn2c(=O)c1/C=C1\SC(=S)N(C(C)CC)C1=O (configuration not stated)	22µM*	-8%	-6%	-1%	u
COc1ccc(OC)c(N2C(=O)C(Cl)=C(N3CCOCC3)C2=O)c1	25µM*	-5%	4%	u	14µM*
O=C(NCCN1CCN(c2cccc(Cl)c2)CC1)c1ccc(CSc2nc3ccncc3[nH]2)cc1	u	0%	5%	u	u
CCCOc1ccc(C(=O)Nc2ccc3oc(-c4ccc(N(C)C)cc4)nc3c2)cc1	-1%	u	-9%	-14%	u
CCN=C1S/C(=C\c2ccc(N3CCOCC3)cc2C)C(=O)N1CC	14%	-1%	-3%	-27%	-13%
CC(C)CC(=O)Nc1ccc2nc(SCC(=O)N3CCOCC3)sc2c1	-3%	1259µM*[quencher]	-14%	-7%	2%
CO[Si](CCCNCCN)(OC)OC	x	0%[201 µM]	-2%[201 µM]	x	x
CCOc1ccc(NC(=S)N=Nc2c(O)[nH]c3ccccc23)cc1	u	-2%	-6%	u	u
O=C(Oc1cc(Cl)ccc1Cl)c1ccc(N2CCOCC2)c([N+](=O)[O-])c1	-8%	-2%	-1%	u	16µM*
CC(C)N1CC=C2C(C#N)=C(N)C(C#N)(C#N)C(c3ccccc3)C2C1 (configuration not stated)	u	5%	-10%	-18%	u
NNc1cc([N+](=O)[O-])cc2c1C(=O)N(Cc1ccccc1)S2=O (configuration not stated)	u	-4%	-10%	-26%	25µM*
CCC(C)Nc1nc(-c2cccc(OC)c2O)nc2ccccc12 (configuration not stated)	u	-20%	0%	16µM*[quencher]	u

Screening results from PubChem BioAssay.
